# Laboratory results: publication PMC7862700, “An all-to-all approach to the identification of sequence-specific readers for epigenetic DNA modifications on cytosine”
# Legend:
# Assay in all cases: DAPPL (digital affinity profiling via proximity ligation, sequencing); 10 mM Tris-HCl pH 7.5, 50 mM NaCl, 1 mM DTT, 4% glycerol, room temperature, 30 min; GST-TFs on glutathione beads, 16-mer random dsDNA library, 0.1% formaldehyde crosslink after washing; high values mean tight binding
# [1] = target: T1, FEV (Homo sapiens, UniProt Q99581 1-238); details: protein: recombinant; tags: N-terminal GST; dsDNA, one strand shown
# T1 sequence: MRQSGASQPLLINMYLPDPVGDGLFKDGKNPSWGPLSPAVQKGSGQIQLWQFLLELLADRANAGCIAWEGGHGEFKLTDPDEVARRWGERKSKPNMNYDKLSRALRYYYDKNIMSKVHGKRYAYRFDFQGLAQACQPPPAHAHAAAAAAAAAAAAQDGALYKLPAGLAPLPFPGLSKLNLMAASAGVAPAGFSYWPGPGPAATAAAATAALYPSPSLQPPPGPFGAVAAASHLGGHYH
# How it was run: (§1)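 Pools of DNA-barcoded human transcription factors, expressed in yeast as GST fusions on glutathione beads and combined with a tag-only sample, were incubated with 200 nmole of a 16-mer random double-stranded DNA library. Incubation took 30 min at room temperature in Tris/NaCl/DTT/glycerol buffer and was followed by washing, 0.1% formaldehyde crosslinking, proximity ligation (BsaI/T4 ligase, 1 h, 37 °C), PCR amplification and sequencing on an Illumina NextSeq500. Binding signal is the ratio of a hexamer's read frequency for a factor to its frequency for the tag-only sample.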
# [2] = target: ETV5 (Homo sapiens, UniProt P41161 1-510); details: protein: recombinant; tags: N-terminal GST; dsDNA, one strand shown
# How it was run: as §1
# [3] = target: HSF1 (Homo sapiens, UniProt Q00613 1-529); details: protein: recombinant; tags: N-terminal GST; chain copies: 3; dsDNA, one strand shown
# How it was run: as §1
# [4] = target: T2, SPIC (Homo sapiens, UniProt Q8N5J4 1-248); details: protein: recombinant; tags: N-terminal GST; dsDNA, one strand shown
# T2 sequence: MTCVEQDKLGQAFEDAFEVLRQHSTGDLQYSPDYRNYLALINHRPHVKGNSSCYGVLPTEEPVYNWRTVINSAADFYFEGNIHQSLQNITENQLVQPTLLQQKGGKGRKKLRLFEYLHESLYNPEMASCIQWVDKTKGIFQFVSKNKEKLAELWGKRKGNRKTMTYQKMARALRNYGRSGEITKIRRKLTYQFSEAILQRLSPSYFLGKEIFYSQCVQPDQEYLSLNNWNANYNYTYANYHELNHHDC
# How it was run: as §1
# [5] = target: ELF4 (Homo sapiens, UniProt Q99607 1-663); details: protein: recombinant; tags: N-terminal GST; dsDNA, one strand shown
# How it was run: as §1
# [6] = target: T3, ELK4 (Homo sapiens, UniProt P28324-2 1-405); details: protein: recombinant; tags: N-terminal GST; dsDNA, one strand shown
# T3 sequence: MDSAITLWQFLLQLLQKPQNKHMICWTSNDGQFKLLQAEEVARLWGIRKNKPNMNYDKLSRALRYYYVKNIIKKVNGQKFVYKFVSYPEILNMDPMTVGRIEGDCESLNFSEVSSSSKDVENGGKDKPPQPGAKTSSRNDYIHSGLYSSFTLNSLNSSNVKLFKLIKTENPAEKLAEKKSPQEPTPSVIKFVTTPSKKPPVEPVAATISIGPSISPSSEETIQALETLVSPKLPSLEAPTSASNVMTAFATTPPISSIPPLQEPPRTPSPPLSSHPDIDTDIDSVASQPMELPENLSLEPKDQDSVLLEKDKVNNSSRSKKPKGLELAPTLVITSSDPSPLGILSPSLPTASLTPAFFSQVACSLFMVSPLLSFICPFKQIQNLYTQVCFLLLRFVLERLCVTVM
# How it was run: as §1
# [7] = target: T4, ETV2 (Homo sapiens, UniProt O00321 1-342); details: protein: recombinant; tags: N-terminal GST; dsDNA, one strand shown
# T4 sequence: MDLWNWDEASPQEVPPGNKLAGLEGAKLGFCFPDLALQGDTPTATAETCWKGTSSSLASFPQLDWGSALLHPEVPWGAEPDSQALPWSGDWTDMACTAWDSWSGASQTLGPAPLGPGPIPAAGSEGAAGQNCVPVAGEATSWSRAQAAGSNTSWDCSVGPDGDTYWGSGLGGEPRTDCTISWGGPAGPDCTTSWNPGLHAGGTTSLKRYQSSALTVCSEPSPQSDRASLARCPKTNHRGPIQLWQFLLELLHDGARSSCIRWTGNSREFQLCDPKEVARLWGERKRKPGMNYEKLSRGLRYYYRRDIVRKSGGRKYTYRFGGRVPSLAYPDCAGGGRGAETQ
# How it was run: as §1
# [8] = target: T5, ELF3 (Homo sapiens, UniProt P78545 1-371); details: protein: recombinant; tags: N-terminal GST; dsDNA, one strand shown
# T5 sequence: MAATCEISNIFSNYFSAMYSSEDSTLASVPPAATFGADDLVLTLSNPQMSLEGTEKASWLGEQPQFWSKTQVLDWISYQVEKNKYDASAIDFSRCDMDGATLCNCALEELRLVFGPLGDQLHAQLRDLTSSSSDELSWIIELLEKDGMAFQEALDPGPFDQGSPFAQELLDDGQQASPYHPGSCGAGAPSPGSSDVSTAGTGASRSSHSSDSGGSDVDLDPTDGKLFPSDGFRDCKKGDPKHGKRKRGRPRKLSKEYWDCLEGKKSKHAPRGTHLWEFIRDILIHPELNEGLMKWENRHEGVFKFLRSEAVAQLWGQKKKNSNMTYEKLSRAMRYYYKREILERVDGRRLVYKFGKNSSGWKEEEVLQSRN
# How it was run: as §1
# [9] = target: CRX (Homo sapiens, UniProt O43186 1-299); details: protein: recombinant; tags: N-terminal GST; dsDNA, one strand shown
# How it was run: as §1
# [10] = target: ETV1 (Homo sapiens, UniProt P50549 1-477); details: protein: recombinant; tags: N-terminal GST; dsDNA, one strand shown
# How it was run: as §1
# [11] = target: T6, ERF (Homo sapiens, UniProt P50548 1-548); details: protein: recombinant; tags: N-terminal GST; dsDNA, one strand shown
# T6 sequence: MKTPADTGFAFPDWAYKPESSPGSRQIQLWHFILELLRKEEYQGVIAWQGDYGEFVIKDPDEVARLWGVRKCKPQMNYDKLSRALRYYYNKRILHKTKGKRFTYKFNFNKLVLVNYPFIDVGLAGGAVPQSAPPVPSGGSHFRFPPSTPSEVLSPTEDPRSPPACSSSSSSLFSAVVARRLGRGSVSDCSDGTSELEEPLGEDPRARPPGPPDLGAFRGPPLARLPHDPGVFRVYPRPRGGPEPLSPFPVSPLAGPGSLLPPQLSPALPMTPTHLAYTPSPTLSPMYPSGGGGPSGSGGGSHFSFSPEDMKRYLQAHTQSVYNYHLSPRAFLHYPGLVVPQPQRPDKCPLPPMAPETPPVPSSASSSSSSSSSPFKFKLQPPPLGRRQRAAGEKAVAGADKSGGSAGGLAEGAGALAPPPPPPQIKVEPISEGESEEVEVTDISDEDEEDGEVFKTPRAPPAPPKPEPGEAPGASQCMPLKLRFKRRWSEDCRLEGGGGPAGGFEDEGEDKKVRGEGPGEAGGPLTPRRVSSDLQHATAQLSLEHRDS
# How it was run: as §1
# [12] = target: T7, ETV3L (Homo sapiens, UniProt Q6ZN32 1-361); details: protein: recombinant; tags: N-terminal GST; dsDNA, one strand shown
# T7 sequence: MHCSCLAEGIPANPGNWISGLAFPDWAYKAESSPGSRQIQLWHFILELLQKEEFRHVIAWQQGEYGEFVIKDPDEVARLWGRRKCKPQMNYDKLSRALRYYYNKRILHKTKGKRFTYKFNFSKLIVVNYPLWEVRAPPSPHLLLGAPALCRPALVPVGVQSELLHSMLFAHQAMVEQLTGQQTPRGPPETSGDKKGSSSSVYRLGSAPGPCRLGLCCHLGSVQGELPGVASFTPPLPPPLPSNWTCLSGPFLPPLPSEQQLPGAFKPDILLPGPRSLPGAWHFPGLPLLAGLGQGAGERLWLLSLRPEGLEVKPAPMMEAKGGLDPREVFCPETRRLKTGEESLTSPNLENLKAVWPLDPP
# How it was run: as §1
# [13] = target: T8, ETS2 (Homo sapiens, UniProt P15036 1-469); details: protein: recombinant; tags: N-terminal GST; dsDNA, one strand shown
# T8 sequence: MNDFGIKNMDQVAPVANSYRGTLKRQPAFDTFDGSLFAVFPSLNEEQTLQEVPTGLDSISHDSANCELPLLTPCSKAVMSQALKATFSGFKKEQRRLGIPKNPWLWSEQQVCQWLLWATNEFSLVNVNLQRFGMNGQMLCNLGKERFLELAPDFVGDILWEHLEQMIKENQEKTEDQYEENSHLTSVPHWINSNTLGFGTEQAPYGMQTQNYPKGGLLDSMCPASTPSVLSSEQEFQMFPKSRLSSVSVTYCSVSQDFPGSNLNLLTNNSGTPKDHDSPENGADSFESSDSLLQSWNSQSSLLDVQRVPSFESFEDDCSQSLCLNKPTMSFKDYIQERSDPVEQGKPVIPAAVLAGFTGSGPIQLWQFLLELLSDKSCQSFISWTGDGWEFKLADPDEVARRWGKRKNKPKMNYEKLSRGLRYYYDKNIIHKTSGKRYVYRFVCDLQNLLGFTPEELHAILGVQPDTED
# How it was run: as §1
# [14] = target: T9, SPDEF (Homo sapiens, UniProt O95238 1-335); details: protein: recombinant; tags: N-terminal GST; dsDNA, one strand shown
# T9 sequence: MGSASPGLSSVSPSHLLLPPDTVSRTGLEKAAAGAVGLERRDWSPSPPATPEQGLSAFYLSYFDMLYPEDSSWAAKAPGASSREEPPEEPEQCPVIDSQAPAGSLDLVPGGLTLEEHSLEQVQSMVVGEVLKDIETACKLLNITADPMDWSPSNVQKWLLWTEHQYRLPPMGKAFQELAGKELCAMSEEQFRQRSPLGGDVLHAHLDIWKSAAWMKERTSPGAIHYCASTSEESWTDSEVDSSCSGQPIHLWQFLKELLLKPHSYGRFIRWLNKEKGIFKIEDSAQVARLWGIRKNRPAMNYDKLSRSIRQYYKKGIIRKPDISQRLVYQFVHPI
# How it was run: as §1
# [15] = target: T10, ETV7 (Homo sapiens, UniProt Q9Y603 1-341); details: protein: recombinant; tags: N-terminal GST; dsDNA, one strand shown
# T10 sequence: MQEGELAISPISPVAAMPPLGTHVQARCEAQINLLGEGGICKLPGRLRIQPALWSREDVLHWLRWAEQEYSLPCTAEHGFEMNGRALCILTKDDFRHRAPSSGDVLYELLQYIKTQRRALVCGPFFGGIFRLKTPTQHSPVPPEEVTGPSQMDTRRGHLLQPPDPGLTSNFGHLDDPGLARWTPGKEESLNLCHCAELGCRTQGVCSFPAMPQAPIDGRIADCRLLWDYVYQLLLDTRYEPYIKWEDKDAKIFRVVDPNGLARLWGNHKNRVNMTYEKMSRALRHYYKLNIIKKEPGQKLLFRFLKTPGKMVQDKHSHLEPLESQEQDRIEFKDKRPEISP
# How it was run: as §1
# [16] = target: T11, ELF5 (Homo sapiens, UniProt Q9UKW6-2 1-255); details: protein: recombinant; tags: N-terminal GST; dsDNA, one strand shown
# T11 sequence: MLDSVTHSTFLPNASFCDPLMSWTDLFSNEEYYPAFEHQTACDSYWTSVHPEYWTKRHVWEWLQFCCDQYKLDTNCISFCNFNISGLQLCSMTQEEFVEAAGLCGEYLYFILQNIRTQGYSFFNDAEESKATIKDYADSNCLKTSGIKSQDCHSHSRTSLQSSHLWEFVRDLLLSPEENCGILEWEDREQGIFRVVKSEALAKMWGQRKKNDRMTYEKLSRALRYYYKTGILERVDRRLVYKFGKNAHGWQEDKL
# How it was run: as §1
# [17] = target: T12, ETV3 (Homo sapiens, UniProt P41162-2 1-143); details: protein: recombinant; tags: N-terminal GST; dsDNA, one strand shown
# T12 sequence: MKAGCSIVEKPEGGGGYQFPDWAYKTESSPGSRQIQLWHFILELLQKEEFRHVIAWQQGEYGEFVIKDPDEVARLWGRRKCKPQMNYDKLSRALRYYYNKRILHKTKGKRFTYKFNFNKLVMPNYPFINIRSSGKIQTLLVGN
# How it was run: as §1
# [18] = target: ETV6 (Homo sapiens, UniProt P41212 1-452); details: protein: recombinant; tags: N-terminal GST; dsDNA, one strand shown
# How it was run: as §1
# Chain of ETV6 (P41212 whole entry): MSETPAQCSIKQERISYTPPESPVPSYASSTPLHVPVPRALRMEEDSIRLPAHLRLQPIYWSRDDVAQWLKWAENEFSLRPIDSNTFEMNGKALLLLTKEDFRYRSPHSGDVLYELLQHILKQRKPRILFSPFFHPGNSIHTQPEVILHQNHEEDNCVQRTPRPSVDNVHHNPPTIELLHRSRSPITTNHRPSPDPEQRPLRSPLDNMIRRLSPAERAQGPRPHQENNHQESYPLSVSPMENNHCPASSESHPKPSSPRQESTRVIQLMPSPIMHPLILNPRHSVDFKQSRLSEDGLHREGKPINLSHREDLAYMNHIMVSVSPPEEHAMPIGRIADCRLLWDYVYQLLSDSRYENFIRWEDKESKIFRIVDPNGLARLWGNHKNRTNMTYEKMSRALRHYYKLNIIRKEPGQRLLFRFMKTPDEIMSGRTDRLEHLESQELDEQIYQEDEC
# Chain of HSF1 (Q00613 whole entry): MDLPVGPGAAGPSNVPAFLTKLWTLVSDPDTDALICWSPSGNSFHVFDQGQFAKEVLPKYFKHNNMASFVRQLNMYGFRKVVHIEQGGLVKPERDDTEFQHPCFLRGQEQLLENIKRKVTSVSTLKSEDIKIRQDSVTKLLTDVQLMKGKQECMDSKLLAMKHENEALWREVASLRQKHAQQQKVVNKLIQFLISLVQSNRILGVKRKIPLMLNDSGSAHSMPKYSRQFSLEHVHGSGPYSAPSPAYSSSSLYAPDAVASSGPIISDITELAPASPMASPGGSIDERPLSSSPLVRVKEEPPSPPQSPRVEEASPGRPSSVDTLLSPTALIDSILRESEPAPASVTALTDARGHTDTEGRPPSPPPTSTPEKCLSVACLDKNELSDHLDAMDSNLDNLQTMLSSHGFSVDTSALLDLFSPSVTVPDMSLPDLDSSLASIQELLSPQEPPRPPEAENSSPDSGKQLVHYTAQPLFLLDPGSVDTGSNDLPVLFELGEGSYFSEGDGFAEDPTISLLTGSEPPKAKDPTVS
# Chain of ETV5 (P41161 whole entry): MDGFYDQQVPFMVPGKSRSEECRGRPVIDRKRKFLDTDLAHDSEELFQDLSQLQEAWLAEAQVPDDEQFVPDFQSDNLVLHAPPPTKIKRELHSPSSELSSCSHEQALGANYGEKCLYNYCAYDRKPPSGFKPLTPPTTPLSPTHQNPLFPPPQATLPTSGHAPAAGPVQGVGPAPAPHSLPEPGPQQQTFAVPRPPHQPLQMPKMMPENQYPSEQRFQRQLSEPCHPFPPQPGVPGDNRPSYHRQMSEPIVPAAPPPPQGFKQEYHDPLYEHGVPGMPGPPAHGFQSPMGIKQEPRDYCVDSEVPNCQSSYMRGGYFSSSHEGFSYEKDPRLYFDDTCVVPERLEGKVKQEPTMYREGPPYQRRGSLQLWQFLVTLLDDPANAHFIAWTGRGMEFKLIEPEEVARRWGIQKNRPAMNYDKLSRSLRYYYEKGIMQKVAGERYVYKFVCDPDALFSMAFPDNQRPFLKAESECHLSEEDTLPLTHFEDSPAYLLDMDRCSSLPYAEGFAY
# Chain of CRX (O43186 whole entry): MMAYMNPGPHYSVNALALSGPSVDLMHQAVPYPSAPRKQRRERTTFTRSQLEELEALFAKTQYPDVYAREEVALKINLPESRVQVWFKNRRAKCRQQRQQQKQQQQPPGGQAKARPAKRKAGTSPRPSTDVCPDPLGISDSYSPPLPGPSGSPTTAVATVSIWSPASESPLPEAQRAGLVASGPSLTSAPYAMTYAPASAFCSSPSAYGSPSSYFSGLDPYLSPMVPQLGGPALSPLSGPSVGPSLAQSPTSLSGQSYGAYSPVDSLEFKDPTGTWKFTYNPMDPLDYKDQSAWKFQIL
# Chain of ETV1 (P50549 whole entry): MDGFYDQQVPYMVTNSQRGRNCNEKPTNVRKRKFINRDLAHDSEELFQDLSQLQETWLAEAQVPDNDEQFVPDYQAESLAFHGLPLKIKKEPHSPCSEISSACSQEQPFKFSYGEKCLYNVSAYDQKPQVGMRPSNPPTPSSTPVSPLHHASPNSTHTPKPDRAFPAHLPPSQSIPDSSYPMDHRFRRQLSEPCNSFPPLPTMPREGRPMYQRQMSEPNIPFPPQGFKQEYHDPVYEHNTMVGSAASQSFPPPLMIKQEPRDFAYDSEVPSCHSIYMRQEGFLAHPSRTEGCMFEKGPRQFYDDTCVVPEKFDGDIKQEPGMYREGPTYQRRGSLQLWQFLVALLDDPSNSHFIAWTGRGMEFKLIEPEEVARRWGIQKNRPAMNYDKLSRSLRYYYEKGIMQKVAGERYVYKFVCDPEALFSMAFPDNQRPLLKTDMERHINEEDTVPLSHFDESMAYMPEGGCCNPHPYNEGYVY
# Chain of ELF4 (Q99607 whole entry): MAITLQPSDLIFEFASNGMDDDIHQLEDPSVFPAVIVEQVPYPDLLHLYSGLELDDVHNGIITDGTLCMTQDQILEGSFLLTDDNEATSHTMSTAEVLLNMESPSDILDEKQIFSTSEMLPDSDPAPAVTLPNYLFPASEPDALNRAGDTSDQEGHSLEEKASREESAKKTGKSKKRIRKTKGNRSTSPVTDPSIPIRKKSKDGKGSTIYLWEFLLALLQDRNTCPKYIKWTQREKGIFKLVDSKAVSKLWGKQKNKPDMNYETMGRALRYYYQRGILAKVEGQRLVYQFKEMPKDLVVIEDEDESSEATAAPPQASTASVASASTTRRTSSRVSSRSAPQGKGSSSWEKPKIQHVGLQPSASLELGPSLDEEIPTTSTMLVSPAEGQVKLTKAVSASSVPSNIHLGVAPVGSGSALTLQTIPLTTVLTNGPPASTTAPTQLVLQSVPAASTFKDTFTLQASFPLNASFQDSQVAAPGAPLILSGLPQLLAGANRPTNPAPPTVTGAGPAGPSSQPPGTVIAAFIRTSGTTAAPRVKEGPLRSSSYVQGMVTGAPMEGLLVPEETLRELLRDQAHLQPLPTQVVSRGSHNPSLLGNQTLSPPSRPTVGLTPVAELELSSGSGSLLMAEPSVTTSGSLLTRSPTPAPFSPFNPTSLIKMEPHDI
sequence,measurement,setting,value
TTATCC,binding signal,[1],"1.44 fold enrichment (6-mer frequency, TF over GST control)"
same,binding signal,[2],"1.45 fold enrichment (6-mer frequency, TF over GST control)"
same,binding signal,[3],"2.49 fold enrichment (6-mer frequency, TF over GST control)"
same,binding signal,[4],"1.51 fold enrichment (6-mer frequency, TF over GST control)"
same,binding signal,[5],"1.33 fold enrichment (6-mer frequency, TF over GST control)"
same,binding signal,[6],"1.45 fold enrichment (6-mer frequency, TF over GST control)"
same,binding signal,[7],"1.61 fold enrichment (6-mer frequency, TF over GST control)"
same,binding signal,[8],"1.41 fold enrichment (6-mer frequency, TF over GST control)"
same,binding signal,[9],"3.97 fold enrichment (6-mer frequency, TF over GST control)"
same,binding signal,[10],"1.27 fold enrichment (6-mer frequency, TF over GST control)"
same,binding signal,[11],"1.44 fold enrichment (6-mer frequency, TF over GST control)"
same,binding signal,[12],"1.38 fold enrichment (6-mer frequency, TF over GST control)"
same,binding signal,[13],"1.51 fold enrichment (6-mer frequency, TF over GST control)"
same,binding signal,[14],"1.76 fold enrichment (6-mer frequency, TF over GST control)"
same,binding signal,[15],"1.44 fold enrichment (6-mer frequency, TF over GST control)"
same,binding signal,[16],"1.56 fold enrichment (6-mer frequency, TF over GST control)"
same,binding signal,[17],"1.51 fold enrichment (6-mer frequency, TF over GST control)"
same,binding signal,[18],"1.47 fold enrichment (6-mer frequency, TF over GST control)"
